Reference: PubChem BioAssay AID493033 (ICCB-Longwood Screening Facility, Harvard Medical School, 2011)
The whole screen tested about 100,000 compounds, of which about 930 (0.93%) were called active. Cut-off read from the data, not from the text of the source: active = inhibition mostly above about 56% (no sharp cut-off); inactive = mostly below about 77%. Shown is part of a subset that was picked to be rich in actives.

target: Salicylate synthase (Mycobacterium tuberculosis (strain CDC 1551 / Oshkosh)) (UniProt P9WFX0); assay: MbtI salicylate synthase inhibitors, primary screen, biochemical, fluorescence intensity (AID 493033); details: purified MbtI enzyme, fluorescence intensity read-out, stronger effect = higher value, concentration not given here
Sequence (P9WFX0 whole entry, looked up): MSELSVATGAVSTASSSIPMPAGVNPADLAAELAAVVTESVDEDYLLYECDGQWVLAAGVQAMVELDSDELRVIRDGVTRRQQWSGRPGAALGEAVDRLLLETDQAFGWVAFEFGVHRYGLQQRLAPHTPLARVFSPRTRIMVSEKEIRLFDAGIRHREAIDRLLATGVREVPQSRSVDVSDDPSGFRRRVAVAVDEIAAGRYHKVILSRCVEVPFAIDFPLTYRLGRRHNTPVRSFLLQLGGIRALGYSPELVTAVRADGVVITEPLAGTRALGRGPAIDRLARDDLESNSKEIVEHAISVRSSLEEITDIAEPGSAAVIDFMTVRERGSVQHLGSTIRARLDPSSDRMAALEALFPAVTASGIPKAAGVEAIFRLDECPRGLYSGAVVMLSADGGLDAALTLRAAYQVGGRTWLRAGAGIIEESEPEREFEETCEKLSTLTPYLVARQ

Row | SMILES | inhibition
1 | CNC(=O)Cc1nnc(-c2ccc(C)cc2)o1 | -6.1% (inactive)
2 | Cc1cc(N2CCN(c3ccccc3)CC2)n2c(nc3ccccc32)c1C#N | 4.55% (inactive)
3 | CCc1nc2cccnc2n1-c1ccc(CC(=O)NCCN2CCOCC2)cc1 | 2.4% (inactive)
4 | S=C(NCCc1ccc(Cl)cc1)Nc1ccccc1 | -14.1% (inactive)
5 | Cc1ccc(NC(=O)CN2C(=O)OC(C)(C)C2(C)O)cc1 (stereo unspecified) | -10% (inactive)
6 | CN(C(=O)CSc1cccc[n+]1[O-])C1CCCCC1 | 2.9% (inactive)
7 | O=C1CCN(C(=S)NCCc2ccccc2)CC1 | 14.8% (inactive)
8 | Cc1ccc(OCc2n[nH]c(=S)n2C2CCCCC2)c2c1CCC2 | 70.4% (active)
9 | NCCc1ccc(Cl)cc1 | -11.3% (inactive)
10 | CCOC(=O)c1cc(-c2ccccc2)no1 | -8.95% (inactive)
11 | CCc1nc(NCCO)c(C#N)c2c1CCCC2 | -125% (inactive)
12 | Cc1ccc(NC(N)=O)cc1 | -7.15% (inactive)
13 | O=C(CSc1ccccc1)Nc1ccc(NC(=O)c2ccco2)cc1 | 9.65% (inactive)
14 | CC(C)(C)c1nc(=S)[nH][nH]1 | 59.2% (active)
15 | COc1ccc(Cc2n[nH]c(=S)n2NC(=O)Nc2ccc(C)cc2)cc1 | 92.9% (active)
16 | NC1=NC(=O)C(Cc2cccc(Cl)c2)S1 (stereo unspecified) | 0.55% (inactive)
17 | Cc1occc1-c1nnc2sc(Cc3cccc4ccccc34)nn12 | 79.1% (inactive)
18 | CCCCS(=O)(=O)N(O)c1ccc(Cl)cc1 | 84.8% (active)

Row | SMILES | inhibition
19 | N#Cc1c(-c2c(O)[nH]c3ccccc23)c2c(-c3ccncc3)[nH]nc2oc1=N | -1.15% (inactive)
20 | O=C1CSc2ccccc2N1Cc1ccc(Cl)cc1 | -5.75% (inactive)
21 | N#C/C(=N\Nc1ccccc1)C(=O)C1CC1 | 97% (active)
22 | O=C(CSc1nnc2n1CCCCC2)N(Cc1cccs1)c1ccc2c(c1)OCCO2 | -10.9% (inactive)
23 | CCCc1cc2c(cc1N)OCO2 | 13.3% (inactive)
24 | Cc1ccc(-c2nnc(SCc3c(C)cc(C)cc3C)o2)cc1 | -3.75% (inactive)
25 | COc1cc(/C=C/C(=O)N2CCc3ccccc3C2)cc(OC)c1OC | -28.7% (inactive)
26 | COc1cccc(CN(C)C(=O)/C=C/c2ccco2)c1OC | 9.5% (inactive)
27 | Cc1occc1-c1nnc2n1N=C(c1ccc(-c3cc(Cl)ccc3Cl)o1)CS2 | 98% (active)
28 | CC(C(=O)N1CCOCC1)C1SC(=O)NC1=O (stereo unspecified) | -3.8% (inactive)
29 | CC(O)CNc1nc2ccccc2n1CC(O)COCc1ccco1 (stereo unspecified) | -2.1% (inactive)
30 | CNC(=O)O/N=C/c1nn(C(C)=O)cc1Br | 2.45% (inactive)
31 | O=C(COC(=O)/C=C/c1cccs1)Nc1ncc(Br)s1 | 0.8% (inactive)
32 | O=C(O)C1=Cc2sc3c(c2CS1)CCCC3 | 95.4% (inactive)
33 | OC1CCN(C(=S)Nc2ccccc2)CC1 | -8.65% (inactive)
34 | CC(C)NC(=O)CSc1nc(-c2ccccc2)cn1N | 11.2% (inactive)
35 | CSc1cc(-c2ccc(F)cc2)nn1S(=O)(=O)c1cccc(C(F)(F)F)c1 | -4.6% (inactive)
36 | Cc1cccc(NC(=O)CCn2c(=O)oc3ccccc32)c1 | 3% (inactive)
